Measured values published in PubChem BioAssay (NCI).
About 83,000 compounds went through this panel and 20% of them were active in at least one assay; those are over-represented in the sample as a whole.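 Cell lines were cultured in 96-well plates, exposed to a single compound concentration, and assessed for percent growth 48 hours later.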 Unmarked numbers belong to inactive results. Active and inactive are the calls of the source. The calls were made as follows: active = growth percent below 10; inactive = the rest.

What was measured:
Assay in all cases: NCI-60 one-dose screen, 48 h (100 = growth as untreated, 0 = no growth, -100 = all killed)
Details in all cases: 10 µM unless noted
DU-145 prostate = system: DU-145 prostate
K-562 leukemia = system: K-562 leukemia
MALME-3M melanoma = system: MALME-3M melanoma
MDA-MB-231 breast = system: MDA-MB-231 breast
RXF 393 renal = system: RXF 393 renal
SF-268 CNS = system: SF-268 CNS
SF-295 CNS = system: SF-295 CNS
SF-539 CNS = system: SF-539 CNS
UACC-257 melanoma = system: UACC-257 melanoma
M14 melanoma = system: M14 melanoma
HCT-15 colon = system: HCT-15 colon
HT29 colon = system: HT29 colon
SNB-75 CNS = system: SNB-75 CNS
SNB-19 CNS = system: SNB-19 CNS
U251 CNS = system: U251 CNS
PC-3 prostate = system: PC-3 prostate
SK-MEL-5 melanoma = system: SK-MEL-5 melanoma
UACC-62 melanoma = system: UACC-62 melanoma
LOX IMVI melanoma = system: LOX IMVI melanoma
SK-MEL-28 melanoma = system: SK-MEL-28 melanoma

SMILES	growth (DU-145 prostate)	growth (K-562 leukemia)	growth (MALME-3M melanoma)	growth (MDA-MB-231 breast)	growth (RXF 393 renal)	growth (SF-268 CNS)	growth (SF-295 CNS)	growth (SF-539 CNS)	growth (UACC-257 melanoma)	growth (M14 melanoma)	growth (HCT-15 colon)	growth (HT29 colon)	growth (SNB-75 CNS)	growth (SNB-19 CNS)	growth (U251 CNS)	growth (PC-3 prostate)	growth (SK-MEL-5 melanoma)	growth (UACC-62 melanoma)	growth (LOX IMVI melanoma)	growth (SK-MEL-28 melanoma)
Cc1ccc(C(=O)N/N=C/c2cccc([N+](=O)[O-])c2)cn1	100%	101%	114%	95.6%	110%	110%	107%	98.6%	95.6%	112%	109%	114%	94.2%	98.5%	107%	95.4%	98.9%	98.1%	105%	103%
N#Cc1ccc(NC(=O)c2sc3nc4c(cc3c2N)C(=O)CCC4)cc1	94.9%	108%	89.3%	109%	119%	102%	82.4%	99.8%	106%	106%	101%	84.9%	113%	102%	106%	107%	92.6%	99.3%	112%	106%
CC1=C([Se]CC(OC(=O)[C@@H](CSSC(C)(C)C)NC(=O)OC(C)(C)C)C(=O)NC(C)(C)C)C(=O)c2ccccc2C1=O (stereo not given in full)	-98.7% (active)	31.9%	-65.8% (active)	-42.2% (active)	-67.3% (active)	-96.6% (active)	-42.2% (active)	-100% (active)	-60% (active)	-84.8% (active)	-28.6% (active)	-6.98% (active)	-95.8% (active)	-90.8% (active)	-86.5% (active)	-71.6% (active)	-97.6% (active)	-88.1% (active)	-61.9% (active)	-96.3% (active)
CCCCCCn1c(-c2ccc(C(=O)O/N=C(\N)c3ccc4ccccc4c3)cc2)nc(-c2ccccc2)c1-c1ccccc1	53.9%	-8.77% (active)	71.5%	64.4%	35.1%	51.3%	70.1%	48.8%	82.2%	72.7%	49.3%	74.5%	16%	68.9%	50.2%	51.3%	68.2%	61.1%	-88.6% (active)	72.9%
COc1ccc(-c2conc2-c2ccccc2)cc1	11.5%	13.3%	56.2%	11.6%	-21.8% (active)	44.6%	16.3%	-23.4% (active)	71.5%	6.54% (active)	17.9%	53.1%	-12.4% (active)	30.1%	20.9%	20%	22.4%	17.8%	38.8%	55.3%
CCCCNC(=O)Oc1ccc(/C(=C(\C)c2ccc(Cl)cc2)c2ccc(OCCN3CCCCC3)cc2)cc1	90.4%	21.6%	81.7%	94%	79.5%	76.1%	91.7%	71.7%	35.5%	68.2%	23.8%	10.9%	80.3%	93.5%	59.3%	63.8%	74.2%	83%	79.8%	80.1%
Cc1ccc(C(CC(=O)O)c2c(C)[nH][nH]c2=O)cc1 (stereo not given)	106%	90.8%	99.4%	-33.1% (active)	102%	94.9%	102%	97%	104%	96.7%	103%	113%	92.9%	98.5%	96.4%	105%	102%	96.1%	95.5%	110%
CCCSc1nc2ccc(C)cc2cc1/C=[N+](\[O-])c1ccccc1	42%	40.4%	46.2%	51.1%	69.4%	45.5%	98.8%	1.38% (active)	63.3%	6.91% (active)	11.5%	10% (active)	21.4%	37.2%	12.8%	23.1%	27.6%	31.3%	19%	48.3%
Cc1cc(=O)[nH]c(=O)n1Cc1cn(-c2c3ccccc3nc3ccccc23)nn1	15.7%	7.13% (active)	93.6%	77.3%	90.7%	90.4%	102%	98.9%	67%	97.8%	79.2%	113%	103%	87.3%	88.3%	97.3%	78.9%	85.2%	15.2%	75.6%
COc1ccc(OC)c(/C=C/C(=O)N/N=C/c2ccccc2)c1	72.5%	21.2%	59%	71.8%	45.4%	60.7%	48.5%	51.8%	51.3%	27.8%	42%	20.7%	41.1%	47.9%	43.5%	63.5%	30.8%	61%	42.1%	65.5%
COc1ccc(S(=O)(=O)n2cc(C3OC(c4cc(OC)c(OC)c(OC)c4)=NN3C(C)=O)c3ccccc32)cc1OC (stereo not given)	145%	64.4%	104%	82.6%	89.3%	108%	93%	89.1%	87.9%	98.1%	81.8%	110%	86%	85.7%	97.7%	80.3%	76.4%	72.8%	78.4%	110%
Cc1ccc(-c2nc(N3CCN(C(=O)c4ccc(OC(F)(F)F)cc4)CC3)c3ccccc3n2)cc1	90.8%	70%	104%	84.3%	88.5%	71.9%	93.9%	98.2%	99.3%	94.9%	72.8%	88.9%	76.2%	88.4%	86.1%	63.9%	81.5%	75.4%	89.4%	101%
Cc1cc(Cl)ccc1NS(=O)(=O)c1ccc(-c2cnc(C3CC3)o2)cc1	21%	9.89% (active)	68%	26.2%	16.2%	47%	16.9%	-19.1% (active)	69.4%	10.2%	14.1%	5.04% (active)	-2.31% (active)	22.8%	24.8%	26.6%	20.4%	26.7%	22.4%	49.1%
COc1ccc(C2CC(c3ccc(Nc4nc(Nc5ccc(F)cc5)nc(Nc5ccc(Cl)cc5)n4)cc3)=NN2C(C)=O)cc1 (stereo not given)	122%	114%	88.1%	90.9%	86.6%	131%	103%	101%	98.5%	104%	93.6%	108%	85.5%	79.3%	86.7%	85.2%	92%	90.6%	105%	114%
Cc1ccc(-c2cnc3sc(C(=O)NCCc4ccccc4)c(C)n23)cc1	99.1%	93.9%	95.5%	79.1%	99.1%	86.7%	104%	96.6%	120%	91.9%	97.9%	113%	79.3%	92.1%	95%	81.7%	99.7%	85.9%	84.4%	104%
CCC12CCC[N+]3([O-])CCC4(C(=Nc5ccccc54)C(O)(C(=O)OC)C1)C23 (stereo not given)	103%	109%	104%	103%	113%	96.2%	102%	103%	115%	96.7%	108%	98.3%	92.7%	102%	108%	87.8%	116%	103%	100%	94.5%
Cc1cc(C)c(-c2c(N)cc(Br)cc2Br)c(N)c1	71.2%	13.4%	26.9%	56.4%	10.5%	76.1%	36.7%	46.9%	66.8%	41.4%	46.5%	48.7%	22.9%	63.4%	37.4%	63.3%	29.3%	58%	32.8%	51.1%
O=C1NC(=O)C(Cn2cnc3ccccc32)N1 (stereo not given)	110%	106%	103%	103%	114%	100%	104%	96.4%	101%	103%	101%	105%	85.7%	95.5%	101%	95%	101%	98.5%	97.8%	104%
O=C(CCCCCCSc1nc(-c2ccccc2)cc(-c2ccccc2)n1)NO	36.3%	11.3%	14.3%	40.8%	6.08% (active)	62.3%	41.7%	53.1%	29%	31.7%	32.6%	8.32% (active)	21.2%	47.3%	35%	49.7%	9.17% (active)	12.8%	3.67% (active)	39.9%
COc1ccc2cc(C(C)C(=O)Nc3ccc(-c4n[nH]c(=S)n4C4CCCCC4)cc3)ccc2c1 (stereo not given)	89.1%	63.9%	124%	75.9%	91.1%	65.5%	60.7%	83.8%	76.7%	63.2%	54.3%	85.1%	67%	80%	56.8%	39.2%	67.5%	58.3%	70.7%	75.6%
Cc1nc2ccccc2c(/C=C/c2ccc(Cl)cc2)c1C(=O)/C=C/c1cccs1	79%	44.7%	107%	75.8%	83.7%	78.8%	82%	99.5%	79.9%	82%	52.1%	52.8%	56.7%	86.7%	77.5%	54%	76.6%	68.4%	79.6%	95.7%
COc1cc2oc(-c3ccc(O)cc3)cc(=O)c2c(O)c1-c1c(OC)cc(O)c2c(=O)cc(-c3ccc(O)cc3)oc12	53.5%	44.5%	63.2%	48.5%	-44.1% (active)	12.8%	67.1%	18%	91.5%	28%	30.4%	12.1%	-2.61% (active)	17.8%	19.2%	72.3%	-49.5% (active)	-26.3% (active)	18.2%	18.3%
Cc1cc2nc3cc(C)c(N)cc3[n+](-c3ccccc3)c2cc1N	72.9%	32.4%	48.7%	90.3%	91.7%	24%	34.5%	50.5%	32.6%	89.5%	111%	85.3%	52.1%	23.3%	19.4%	42.5%	20.7%	53.1%	67%	80.7%
OC(COc1ccccc1Cl)CN1CCN(c2cccc(Cl)c2)CC1 (stereo not given)	114%	108%	107%	89.3%	118%	105%	105%	101%	93.4%	98.1%	97.2%	99.2%	104%	97.6%	97.6%	84.4%	102%	98.5%	91.6%	107%
CCOC(=O)/C(C#N)=C\Nc1ccc2ncnc(Nc3ccc(Cl)cc3Cl)c2c1	55.9%	59.7%	140%	85.2%	77%	73%	82.2%	92.7%	97.2%	106%	92.7%	79.4%	91.3%	86.4%	81.4%	59.3%	78.3%	90%	87.4%	109%
Cc1c(C(=O)NCCCc2ccccc2)sc2ncc(-c3ccc(Br)cc3)n12	104%	101%	101%	99.4%	109%	98.9%	112%	103%	109%	100%	104%	120%	98.4%	101%	100%	102%	101%	95.7%	99.1%	104%
COc1cc(C(=O)c2cnc(-c3cccc4[nH]ccc34)[nH]2)cc(OC)c1OC	2.85% (active)	8.88% (active)	60.8%	-3.5% (active)	66.7%	24.5%	21.6%	1.12% (active)	85%	-6.97% (active)	17.8%	7.58% (active)	30.5%	40.3%	20.2%	22.4%	-23.6% (active)	39.3%	28.1%	55.1%
